Records with an inconclusive call do not appear. Unmarked numbers belong to inactive results. Calls of active or inactive are those of the source. Calls come from the whole dose curve; as a rule, active = well fitted inhibition curve with a large enough effect; inconclusive = small, poorly fitted or top-dose-only effect; inactive = flat fitted curve, though single readings scatter.
Each compound was assayed on Zika virus NS2B-NS3 protease (assay: Primary screen GU AMC qHTS for Zika virus inhibitors (AID 1347154;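 note: 0% = no-inhibitor control and -100% = no-enzyme control; nearly all actives have a fitted effect of over 70% in size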)). Settings: Zika NS2B-NS3 unlinked protease, AMC fluorogenic substrate; series mostly up to 54.1 µM; activity change, negative = inhibition: at the top concentration.
In short: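 Fluorogenic AMC-substrate cleavage by noncovalent NS2B-NS3 protease complex (25 nM, pH 8.0 Tris buffer with Tween 20) followed for 15 minutes at room temperature (~20% conversion). Percent inhibition from ex340/em450 signal change, fitted by 4-parameter Hill equation.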

In order of falling “activity change, negative = inhibition” value:
1. Cc1ccsc1C(=CCCN1CCC[C@@H](C(=O)O)C1)c1sccc1C  12.1%
2. C[C@@H](c1ncncc1F)C(O)(Cn1cncn1)c1ccc(F)cc1F (some centres not stated)  7.44%
3. CC1(C)S[C@@H]2[C@H](N=CN3CCCCCC3)C(=O)N2[C@H]1C(=O)O  6.58%
4. C/C=C1\[C@H]2C=C(C)C[C@]1(N)c1ccc(=O)[nH]c1C2  4.65%
5. Cc1cc(-n2nc3ccc(Cl)cc3n2)c(O)c(C(C)(C)C)c1  4.08%
6. CC(=O)OC[C@H]1O[C@@](COC(C)=O)(O[C@H]2O[C@H](COC(C)=O)[C@@H](OC(C)=O)[C@H](OC(C)=O)[C@H]2OC(C)=O)[C@@H](OC(C)=O)[C@@H]1OC(C)=O  3.34%
7. CC(=O)N[C@H]1[C@H]([C@H](O)[C@H](O)CO)OC(C(=O)O)=C[C@@H]1N=C(N)N  3.3%
8. CN1C(C)(C)CCCC1(C)C  3.04%
9. CCc1nnc(NS(=O)(=O)c2ccc(N)cc2)s1  2.05%
10. C=CCNC(N)=S  1.33%
11. COCC(=O)Nc1c(I)c(C(=O)NCC(O)CO)c(I)c(C(=O)N(C)CC(O)CO)c1I (configuration not stated)  1.15%
12. COc1ccc(C(=O)N2CCN(CC(=O)N3CCOCC3)CC2)cc1  0.679%
13. O=C(NCCCN1CCOCC1)c1ccc(Cl)cc1  0.465%
14. CCCCCCCCCCCCCCCCCCO  0.409%
15. O=C(CCBr)N1CCN(C(=O)CCBr)CC1  -0.152%
16. CCC(C)(CN(C)C)OC(=O)c1ccccc1 (configuration not stated)  -0.189%
17. O=C(O)c1ccc(OCCCOc2ccc(C(=O)O)cc2)cc1  -0.954%
18. Cc1cc(NC(=O)C2=C(O)c3ccccc3S(=O)(=O)N2C)no1  -1.22%
19. CC(=O)N[C@@H](CC(C)C)C(=O)O  -1.25%
20. CC(C(=O)O)c1ccc2c(c1)Cc1cccnc1O2 (configuration not stated)  -1.36%
21. CC(=O)Oc1cccc(O)c1  -1.48%
22. COc1ccc(O)cc1  -1.98%
23. Cc1onc(-c2ccccc2)c1-c1ccc(S(N)(=O)=O)cc1  -2%
24. CC(=O)N(CC(O)CO)c1c(I)c(C(=O)NCC(O)CO)c(I)c(C(=O)NCC(O)CO)c1I (configuration not stated)  -2.08%
25. CCCC(O)C(CC)CO (configuration not stated)  -2.12%
26. O=C1c2cccc(O)c2C(=O)c2c(O)cccc21  -2.23%
27. CCCCCC(C)N (configuration not stated)  -2.31%
28. OCc1ccc(Cl)cc1Cl  -3.48%
29. O=C(O)c1ccc[n+]([O-])c1  -3.9%
30. Cc1c(NC(=O)c2cccnc2)c(=O)n(-c2ccccc2)n1C  -4.3%
31. O=c1[nH]c(=O)c2ccccc2o1  -5.12%
32. NC(=O)NS(=O)(=O)c1ccc(N)cc1  -5.53%
33. Cc1c(C(=O)NCCO)[n+](=O)c2ccccc2n1[O-]  -5.63%
34. Cc1ccsc1/C=C/C1=NCCCN1C  -7.69%
35. CCOC(=O)[C@H](CCc1ccccc1)N[C@@H](C)C(=O)N1CCC[C@H]1C(=O)O  -15.5%

`Cc1[nH]c(C)c(Cl)c(=O)c1Cl` was tested, and the “activity change, negative = inhibition” value was 1.07% [at 25.8 µM].

With `C[N+](C)(C)CC[N+]1(C)Cc2c(Cl)c(Cl)c(Cl)c(Cl)c2C1` the Potency was “inactive”.

— PubChem BioAssay (NCATS)
